Screening data deposited in PubChem by several laboratories.
This is a sample that favours compounds with a hit; in the whole collection about 2.9% have one here.
ABCB6 inh 2 – ABCB6 transporter inhibitors, primary screen, K562-ABCB6 cells, flow cytometry, MLPCN library; fluorescence ratio to DMSO, % at 10 µM; actives 0.19% (n = 360,000); K562-ABCB6 porphyrin accumulation, 1 h; hits give low values;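 active = fluorescence ratio to DMSO below 75%, the collection mean minus 3 SD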;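 note: signal is porphyrin accumulated inside mitochondria; 100% equals median channel fluorescence of DMSO control wells; lower ratio means ABCB6 inhibition with less porphyrin fluorescence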
CRFBP-R2 block – antagonists of CRF-BP/CRF-R2 complex, primary screen, cell-based, HEK293, calcium dye fluorescence, uHTS | inhibition, % at 11.8 µM | CRF-induced calcium fluorescence | actives 0.59% (n = 350,000);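 active = inhibition of the ligand-induced calcium signal above about 50% at the single tested concentration, limit read from the data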
MEKK3 PB1 HTS – modulators of MEKK3-MEK5 PB1 binding, primary screen, biochemical, wildtype MEKK3, multiplex bead flow cytometry, Alexa488-MEK5. bead-based flow cytometry, Alexa488-MEK5 binding to MEKK3; actives lie on both sides; 0 = blocked by unlabeled MEK5, 100 = vehicle. binding response (% of control), % at 10 µM. actives 1.4% (n = 290,000). AID 1529, 2009;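 active = binding response more than 3 SD above or below the average of its plate-row segment, actives on both sides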;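 note: Alexa488 bead fluorescence after subtracting the streptavidin-only scavenger bead signal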
Target sequence (Q99759 whole entry, looked up): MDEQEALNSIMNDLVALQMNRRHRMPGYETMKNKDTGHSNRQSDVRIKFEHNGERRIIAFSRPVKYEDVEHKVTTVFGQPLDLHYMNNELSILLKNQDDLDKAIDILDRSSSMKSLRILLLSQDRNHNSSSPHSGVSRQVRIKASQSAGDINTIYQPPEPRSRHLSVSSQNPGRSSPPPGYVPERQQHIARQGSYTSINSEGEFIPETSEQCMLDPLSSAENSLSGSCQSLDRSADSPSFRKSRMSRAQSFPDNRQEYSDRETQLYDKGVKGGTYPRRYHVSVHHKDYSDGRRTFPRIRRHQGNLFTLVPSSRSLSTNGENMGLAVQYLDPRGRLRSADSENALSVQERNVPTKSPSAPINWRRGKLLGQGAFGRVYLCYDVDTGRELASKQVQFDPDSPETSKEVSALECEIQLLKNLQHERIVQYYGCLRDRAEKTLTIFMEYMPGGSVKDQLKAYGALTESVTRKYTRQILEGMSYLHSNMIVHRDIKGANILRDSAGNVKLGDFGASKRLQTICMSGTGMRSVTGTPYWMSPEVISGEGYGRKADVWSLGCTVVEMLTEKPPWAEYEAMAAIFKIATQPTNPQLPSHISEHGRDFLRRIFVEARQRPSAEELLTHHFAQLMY
MEKK2wt PB1 HTS – modulators of MEK5 binding to wildtype MEKK2, primary screen, biochemical, multiplex bead flow cytometry, Alexa488-MEK5; Alexa488-MEK5 binding to MEKK2 WT; actives lie on both sides; binding response (% of control), % at 10 µM; actives 1.1% (n = 290,000); in the data active = binding response below about 67% or above about 130%
MEKK2 mut-MEK5 – MEK5 binding signal on mutant MEKK2 PB1, primary screen, biochemical, multiplex bead flow cytometry, Alexa488-MEK5; Alexa488-MEK5 binding to MEKK2 mutant; percent response, % at 10 µM; actives 0.35% (n = 290,000); AID 1530, 2009; in the data active = percent response above about 24%, passing the limit was not always enough
CRFBP-R2 agonist – agonists of CRF-BP/CRF-R2 complex, primary screen, cell-based, HEK293, calcium dye fluorescence, uHTS; CRF-binding protein / CRF receptor 2 complex (human); calcium dye fluorescence (FLIPR); percent of saturating CRF peptide response; activation, % at 13.2 µM; actives 0.46% (n = 350,000); AID 588473, 2011;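 active = activation of at least 50%, plus an integration ratio under a set limit after plate pattern correction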;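 note: plate controls were neutral control wells without compound for no effect and CRF at EC100 for full effect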
Starred values were filed as active, the others as inactive; . = no result given.

SMILES	ABCB6 inh 2	CRFBP-R2 block	MEKK3 PB1 HTS	MEKK2wt PB1 HTS	MEKK2 mut-MEK5	CRFBP-R2 agonist
COc1cccc(CN2CCN(Cc3cc(OC)c(OC)cc3[N+](=O)[O-])CC2)c1	98	64*	101	101	-4	1
COc1cccc(NC(=O)CSc2nc3c(sc4ccccc43)c(=O)n2CCCN2CCCC2)c1	91	-2	110	179*	21	0
NC(=O)c1ccc(NCC2COc3ccccc3O2)c([N+](=O)[O-])c1 (stereo not drawn)	100	92*	101	98	-1	-5
COc1cc(NC(=O)[C@H](C)NC(=O)N2CCn3c2nc2ccccc23)cc(OC)c1	101	86*	103	103	1	0
Cc1c(Cc2ccccc2)c(=O)oc2cc(OCC(=O)N3CCC(C(=O)O)CC3)ccc12	102	-11	101	100	1	1
O=P1(O)Cc2ccccc2-c2ccccc21	97	13	.	.	.	0
O=C(/C=C/c1cn(CC(O)CN2CCCCCC2)c2ccccc12)c1cccs1 (stereo not drawn)	106	-127	111	124	4	65*
CC1CCN(C(=O)COC(=O)c2cc([N+](=O)[O-])ccc2N2CCOCC2)CC1	100	6	.	.	.	0
CC(C)C(NC(=O)c1c(F)cccc1F)C(=O)NC1CC(C)(C)NC(C)(C)C1 (stereo not drawn)	102	1	100	99	0	0
CCc1ccc(-c2cc(C)no2)cc1S(=O)(=O)Nc1cc(C)on1	98	13	102	108	1	0
Cc1nn(-c2cccc(Cl)c2)c2nc(C(F)(F)F)[nH]c(=O)c12	102	86*	95	96	-3	26
CCOC(=O)CCSc1nc(C)c2cc(C)c(C)cc2n1	97	5	104	95	1	-2
Cc1cc(NC(=O)CSc2ccc(-c3ccc4c(c3)OCO4)nn2)no1	.	.	77	80	-15	.
CCOC(=O)C1CCN(S(=O)(=O)c2ccc(CNC(=O)c3ccccc3)s2)CC1	94	-1	99	100	-2	-2
Cc1nn(Cc2ccccc2Cl)c(C)c1NC(=O)c1nc2ncccn2n1	101	58*	105	103	7	2
COc1ccc(OC)c(-c2c3cc(O)c(=O)cc-3oc3cc(O)c(O)cc23)c1	133	-71	79	73	-4	145*
COc1ccc(C(=O)NC(=S)NNC(=O)c2ccc(C)cc2)cc1	108	-69	.	.	.	132*
COC(=O)C1=C(C)N(Cc2ccccc2)C(=S)N[C@H]1c1cccc(F)c1	101	55*	100	98	-1	0
CCOc1ccc(C(=O)C[n+]2cccc3cc(C)ccc32)cc1	558	-6	90	108	0	12
CCOC(=O)/C=c1\s/c(=C\c2c(OC)ccc3ccccc23)c(=O)n1CC(=O)NCC1CCCO1 (stereo not drawn)	101	-23	99	93	3	1
CCCCn1c(=O)[nH]c2nc3cc(N)ccc3nc2c1=O	137	-298	93	95	-3	232*
COc1cc(S(=O)(=O)Nc2ccc(C)cc2)ccc1N=Cc1c(C)[nH]n(-c2ccc(C)cc2)c1=O	78	-2	125	110	0	-2
O=C(COC(=O)c1ccncc1)Nc1cc(S(=O)(=O)N2CCOCC2)ccc1Cl	104	67*	.	.	.	-2
O/N=C/Cc1[nH]c2ccccc2c1-c1ccccc1	93	10	104	103	-3	-1
N#C/C(=C\c1ccc(N2CCOCC2)o1)C(=O)Nc1ccc(O)cc1	104	-117	109	103	-1	125*
SMILES	ABCB6 inh 2	CRFBP-R2 block	MEKK3 PB1 HTS	MEKK2wt PB1 HTS	MEKK2 mut-MEK5	CRFBP-R2 agonist
Cc1ccnc(NC(=O)C2CC(=O)N(Cc3ccccc3)C2)c1 (stereo not drawn)	97	-2	.	.	.	-1
COc1ccc2c(c1)c(CC(=O)Nc1cc(C)ccc1C)c(C)n2C(=O)c1ccc(Cl)cc1	107	-97	101	104	0	89*
O=C(N/N=C1/C(=O)c2cccc3cccc1c23)c1ccc(Cl)cc1	102	15	109	108	6	52*
O=C(N/N=C/c1cc([N+](=O)[O-])cc(Br)c1O)C12CC3CCC(CC(C3)C1)C2	93	-30	102	97	1	117*
CC(=O)OCc1cc(-c2nn(C)c(=O)c3ccccc23)ccc1C	93	9	99	97	0	0
Cc1cccc(CN2CCC(C(=O)Nc3cccc(-c4cccc(F)c4)c3)CC2)n1	93	-18	100	109	-1	0
O=C1NC(=NCc2ccccc2)NC1(c1ccccc1)c1ccccc1	98	3	.	.	.	1
CCCNC(=O)c1nnsc1S(=O)(=O)c1ccc(Cl)cc1	99	70*	100	96	-2	11
O=c1ccc2ccc(OCc3ccccc3)cc2o1	97	0	98	98	-1	-2
O=[N+]([O-])c1ccc(N2CCN(C(=S)c3cccc([N+](=O)[O-])c3)CC2)cc1	93	4	125	114	25	-1
CCCCCCCCn1c2c(c(=N)c3ccccc31)CCC2	102	-19	102	126	19	1
Cc1cc(Cl)ccc1OC(C)C(=O)Nc1ccccc1N1CCOCC1 (stereo not drawn)	85	-146	.	.	.	110*
O=C(Nc1nc2c(F)cc(F)cc2s1)c1ccc([N+](=O)[O-])o1	97	80*	100	98	-2	18
Cc1ccc(N2C(=O)C3C4C=CC(C4)C3C2=O)cc1C (stereo not drawn)	88	1	101	106	4	0
Cc1ccc(S(=O)(=O)c2nc(S(C)(=O)=O)sc2N2CCOCC2)cc1	98	95*	99	96	0	2
COc1ccccc1C(=O)NCCC(=O)N1CCN(c2ccccc2O)CC1	95	71*	.	.	.	0
CN(C)c1ccc(/C=C/c2nc3ccccc3s2)cc1	120	-84	94	96	-5	65*
